Assay outcomes deposited in PubChem BioAssay by several laboratories.
HSF1 inh: HSF1 inhibition; 300,000 compounds, 0.77% hits; NIH3T3-HGL HSE-luciferase, MG132-induced, luminescence 8 h; active compounds read low; activity change, negative = inhibition, % at 7.5 µM (by protocol);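 active means more than half of replicate wells show activity change below -50%, luminescence cut by over half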;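 further: luciferase reports HSF-1 transcriptional activity via heat shock element; 0% = median of DMSO wells and -100% = zero luminescence signal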
FXN GAA850 act: increases GAA850 frataxin promoter reporter activity; HEK293 lucGAA850 FXN promoter luciferase reporter, 24 h; percent of 10 µM SAHA response; activation, % at 6 µM; 360,000 compounds, 0.56% hits;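 active means activation above the average of all compounds screened plus 3 SD, cutoff fixed separately per campaign, cut at about 7.5% in these data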;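 further: 0% = DMSO wells and 100% = 10 µM SAHA wells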
DAX1 inh: inhibitors of human orphan nuclear receptor DAX1 (NR0B1) | P51843 | HEK293 Gal4-DAX1 luciferase reporter, luminescence | inhibition, % at 6.75 µM | 340,000 compounds, 0.99% hits | AID 504766;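 active means inhibition above the mean over all tested compounds plus 3 SD, cut at about 4.2% in these data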;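 further: 0% = DAX1-transfected cells with DMSO and 100% = empty-vector control cells with DMSO; inhibition shows as a rise in luminescence from relieved DAX1 repression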
Target sequence (P51843 207-470 limits assumed): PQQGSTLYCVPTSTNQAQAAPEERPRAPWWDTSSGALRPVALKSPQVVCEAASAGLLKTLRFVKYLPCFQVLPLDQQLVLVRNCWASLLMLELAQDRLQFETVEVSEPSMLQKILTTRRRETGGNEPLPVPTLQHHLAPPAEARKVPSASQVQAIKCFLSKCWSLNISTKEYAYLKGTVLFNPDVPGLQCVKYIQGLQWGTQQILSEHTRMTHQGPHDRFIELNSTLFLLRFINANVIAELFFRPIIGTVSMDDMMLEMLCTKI
HSF1 activator: increases HSF-1 driven luciferase reporter signal. 300,000 compounds, 1.7% hits. NIH3T3-HGL HSF-1 luciferase reporter, MG132, 8 h; 100% = twice DMSO control signal. activation, % at 9 µM;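 active means mean replicate activation of at least 50% with a set share of replicates each reaching 50%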;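 further: 0% = median of the neutral control wells and 100% = twice that signal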
AHR act: activators of human aryl hydrocarbon receptor; P35869; AHR-responsive luciferase reporter cells, luminescence; activation, % at 5 µM; 320,000 compounds, 2.5% hits; in the data active means activation above about 47%;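 further: 0% = vehicle wells and 100% = reference agonist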
* = called active by the depositor; x = not tested or not shown. An excerpt weighted towards active compounds, which were near 5.4% of everything screened.

SMILES	HSF1 inh	FXN GAA850 act	DAX1 inh	HSF1 activator	AHR act
COc1ccc(Br)cc1C(=O)Nc1cccc2ncccc12	21.5	2.0	-0.9	47.6	27.1
O=C(CCCCn1c(=O)[nH]c2ccsc2c1=O)NCCc1ccccc1	-2.0	1.7	-2.0	-17.1	5.4
O=C(COc1ccc(C(=O)NCCN2CCOCC2)cc1)Nc1cccc(C(F)(F)F)c1	-4.4	2.7	-1.9	0.4	-0.8
Cc1oc2c(c1C(=O)NCc1cccnc1)C(=O)c1ccccc1C2=O	-95.0*	x	x	-94.4	-14.7
CC(CCc1ccccc1)NC(=O)c1ccc2nc(N3CCOCC3)sc2c1 (stereo not given)	-4.1	-4.1	0.7	8.9	7.2
CNC(=O)c1ccc(NC(=O)CC2SC(N3CCCC3)=NC2=O)cc1 (stereo not given)	x	-1.3	-0.3	x	-1.0
Cc1ccnc(N(C(=O)c2cccs2)C(=O)c2cccs2)c1	14.4	5.0	2.5	26.0	49.7*
CCOc1cc(/C=N/Nc2nnc(C)n2N)ccc1O	30.9	0.2	-2.1	58.3*	13.5
Oc1ccccc1/C=N/Nc1nn[nH]n1	-74.7*	-0.4	0.4	-78.7	4.4
COc1cc2c(cc1NC(=O)CCC(=O)O)oc1ccccc12	-6.9	0.4	-0.9	11.1	11.8
Cc1ccccc1C(=O)NCCOc1ccccc1Cl	42.9	3.1	5.0*	69.6*	-2.1
CC(C)CC(=O)NC(=S)Nc1nc(-c2ccc(Cl)cc2)cs1	-12.5	-0.6	-0.9	3.4	8.3
O=C1/C(=C/c2ccc(O)cc2)CCc2ccc([N+](=O)[O-])cc21	9.1	5.2	-0.1	0.9	0.3
CCOc1ccccc1NC(=O)c1cccc2c1C(=O)N(CCOC)C2	8.1	0.8	-0.6	39.0	69.2*
Cc1nnc(N/N=C/c2cc(C)n(-c3ccc(F)cc3)c2C)n1N	-96.0*	2.0	-2.6	-96.5	22.6
CC(C)NC(=O)C1(C)CCCN1C/C=C/c1ccccc1 (stereo not given)	x	-1.5	x	x	x
N#C/C(=C\c1ccc([N+](=O)[O-])cc1)c1nc(C2CC2)cs1	46.0	1.3	-0.3	56.7*	9.9
Cc1ccc(N2C(=O)N(CC(=O)Nc3c(C)cc(C)cc3Cl)C(=O)C2C)cc1 (stereo not given)	-10.2	2.8	-1.2	3.6	-0.9
Cn1cccc1CNC(=O)Nc1ccccc1	5.7	5.6	2.0	27.2	4.1
CCOC(=O)Cn1ccc(NC(=O)COc2ccc(F)cc2F)n1	-1.0	1.1	0.0	-2.9	-0.7
Cc1ccc(/C(O)=C2\C(=O)C(=O)N(C)C2c2cccc([N+](=O)[O-])c2)cc1 (stereo not given)	-2.6	1.9	0.7	12.4	-0.2
O=C(OC1CCCC1)c1ccc(Cl)cc1Cl	x	1.6	-0.1	x	x
O=C(CSc1nnc(SCc2cccc3ccccc23)s1)N/N=C/c1c[nH]c2ccccc12	-0.8	4.6	-0.2	26.7	47.0*
CCc1cc2cc(C)c(C)cc2nc1SCC(=O)NNC(=O)c1ccco1	3.5	0.2	-1.1	-2.3	7.0
CCn1c(=O)cc(SCC(=O)N2CCCCC2)c2ccccc21	9.6	1.7	1.2	11.5	26.5
SMILES	HSF1 inh	FXN GAA850 act	DAX1 inh	HSF1 activator	AHR act
CCOC(=O)c1c2n(c3ccc(OC(C)=O)cc13)CCC2	1.9	-0.4	1.8	-4.4	48.3*
CCC(C)(C)C1CCC(=NNc2nc3ccccc3[nH]2)CC1 (stereo not given)	-11.8	1.4	0.6	-19.2	49.6*
COC(=O)c1cccc2c1NC(=O)C2=O	-1.4	2.5	8.0*	-1.7	8.9
COc1ccccc1S(=O)(=O)CC(O)COc1ccc(C#N)cc1 (stereo not given)	-2.7	0.3	-1.1	-11.4	-0.2
Cc1nnc(SCC(=O)Nc2sc3c(c2C(N)=O)CCC(C)C3)[nH]c1=O (stereo not given)	x	0.2	0.6	x	6.3
O=C1c2ccccc2C(=O)c2c1oc(C(F)(F)F)c2C(=O)c1ccccc1	-78.3*	-0.3	-2.0	-80.3	11.3
COc1cc(-c2noc(-c3cccs3)n2)cc(OC)c1OC	13.2	0.6	0.0	16.1	47.7*
CCOc1cc(NC(=S)NC)c(OCC)cc1NC(=O)c1cccs1	7.3	0.2	5.0*	13.0	8.5
CC(Sc1nc2ccccc2c(=O)n1CC1CCCO1)C(=O)Nc1ccc(S(N)(=O)=O)cc1 (stereo not given)	25.0	-1.5	0.0	55.8*	3.3
COc1cc(NCCCn2cnc(C(=O)Nc3ccc(C)c(C)c3)n2)cc(OC)c1OC	x	-2.3	0.8	x	x
